Screens from PubChem BioAssay.
Pf Dd2 inh: inhibitors of Plasmodium falciparum Dd2 growth. AID 1159554. actives 2.3% (n = 94,000). P. falciparum Dd2 growth, SYBR Green, 72 h; active compounds read low. activity change, % at 10 µM; in the data active = activity change below about -80%
C diff HTS: blocks growth of Clostridium difficile; Clostridium difficile clinical isolate growth, OD600, 24 h; active compounds read low; growth activity, negative = inhibition, % at 16 µg/mL (by protocol); actives 0.25% (n = 86,000);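 active = mean growth activity at or below -80% and every replicate also at or below -80%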
A number is an active result; 0 = inactive; - = no result given; ! = repeats disagree. Hits are enriched below; roughly 2.3% of the tested compounds scored in any of these assays.

SMILES	Pf Dd2 inh	C diff HTS
COc1ccc(S(=O)(=O)N(C)C[C@@H]2Oc3cc(C#CC4CCCCC4)ccc3S(=O)(=O)N([C@@H](C)CO)C[C@@H]2C)cc1	-84!	0
COCC(=O)N1[C@H](C#N)[C@@H](c2ccccc2-c2ccccc2)[C@@H]1CO	0	0
C[C@@H]1CN([C@@H](C)CO)C(=O)c2cc(NC(=O)Cc3ccccc3)ccc2O[C@@H](C)CCCCO[C@@H]1CN(C)Cc1ccccc1	0	0
COc1ccc(NC(=O)Nc2ccc3c(c2)C(=O)N([C@@H](C)CO)C[C@H](C)[C@@H](CN(C)CC2CCCCC2)OCCCC[C@H](C)O3)cc1	-86	0
C[C@@H]1CN([C@H](C)CO)C(=O)Cc2cc(NS(=O)(=O)c3ccc(Cl)cc3)ccc2O[C@H]1CN(C)Cc1ccc(C(=O)Nc2ccccc2N)cc1	0	0
C[C@@H]1CCCCO[C@@H](CN(C)Cc2ccc(Cl)c(Cl)c2)[C@@H](C)CN([C@@H](C)CO)C(=O)c2cc(NC(=O)CCC(F)(F)F)ccc2O1	0	0
O=C(C1CCCC1)N1[C@H](CO)[C@@H]2c3ccccc3NC[C@@H]21	0	0
COc1ccc(S(=O)(=O)N(C)C[C@@H]2Oc3cc(C#CC4CCCCC4)ccc3S(=O)(=O)N([C@H](C)CO)C[C@@H]2C)cc1	0	-
CO[C@H]1CN(C)C(=O)c2ccc(NC(=O)Nc3ccc(Cl)c(Cl)c3)cc2OC[C@H](C)NC[C@@H]1C	-	-99
C[C@@H]1CN([C@@H](C)CO)C(=O)Cc2cc(NS(=O)(=O)c3ccccc3)ccc2O[C@@H]1CN(C)Cc1ccc(C(=O)Nc2ccccc2N)cc1	-88	0
C/C=C/c1ccc2c(c1)O[C@H](CN(C)Cc1cccnc1)[C@H](C)CN([C@@H](C)CO)S2(=O)=O	0	0
CNC[C@H]1OCCCC[C@@H](C)Oc2ccc(NC(=O)Nc3ccc(C(F)(F)F)cc3)cc2C(=O)N([C@H](C)CO)C[C@@H]1C	-	0
C[C@@H]1CN([C@@H](C)CO)C(=O)Cc2cc(N(C)C)ccc2O[C@H]1CN(C)Cc1ccc(Cl)c(Cl)c1	0	0
C[C@@H]1CN([C@@H](C)CO)C(=O)c2cc(NC(=O)Nc3cccc4ccccc34)ccc2O[C@@H](C)CCCCO[C@@H]1CN(C)C(=O)c1ccccc1	0	0
C[C@H](CO)N1C[C@H](C)[C@@H](CN(C)Cc2ccc(C(=O)Nc3ccccc3N)cc2)Oc2c(NS(=O)(=O)c3ccccc3)cccc2C1=O	0	0
OC[C@H]1Nc2ccc(-c3ccccc3)cc2[C@@H]2[C@H]1CCN2Cc1ccccc1F	0	-101
COc1ccc(S(=O)(=O)Nc2ccc3c(c2)C(=O)N([C@H](C)CO)C[C@H](C)[C@@H](CN(C)S(=O)(=O)c2ccc(C)cc2)OCCCC[C@@H](C)O3)cc1	0	-
CN1CCN(C(=O)C[C@H]2CC[C@@H](NC(=O)Nc3ccccc3F)[C@@H](CO)O2)CC1	0	0
C[C@@H]1CN([C@@H](C)CO)C(=O)Cc2cc(NC(=O)C3CCCCC3)ccc2O[C@H]1CN(C)CC1CCCCC1	0	0
COc1ccc2c3c([nH]c2c1)[C@@H](CO)N(Cc1ccccc1)CC31CCN(CC2CC2)CC1	0	0
COc1ccc(S(=O)(=O)N(C)C[C@H]2OCCCC[C@H](C)Oc3ccc(NS(=O)(=O)c4ccc(C)cc4)cc3C(=O)N([C@H](C)CO)C[C@@H]2C)cc1	0	0
CC(C)CNC[C@@H]1[C@@H](c2ccccc2)[C@@H](CO)N1Cc1ccc(F)cc1	-91	0
C[C@@H]1CN([C@H](C)CO)C(=O)CCCn2cc(nn2)CO[C@@H]1CN(C)C(=O)Nc1ccccc1C(F)(F)F	0	0
COc1ccc(S(=O)(=O)Nc2ccc3c(c2)C(=O)N([C@H](C)CO)C[C@H](C)[C@@H](CN(C)S(=O)(=O)c2ccc(OC)cc2)O3)cc1	-86	0
CCN1[C@H](C(=O)NCc2cccc(OC)c2)[C@@H](CO)[C@@H]2Cn3c(ccc(C4=CCCC4)c3=O)[C@@H]21	-	0
O=C(C[C@@H]1CC[C@H]2[C@@H](COC[C@@H](O)CN2C(=O)c2cnccn2)O1)NCc1ccc(Oc2ccccc2)cc1	0	0
C[C@H](CO)N1C[C@H](C)[C@H](CN(C)Cc2ccc(C(=O)Nc3ccccc3N)cc2)Oc2ccc(NS(=O)(=O)c3ccc(F)cc3)cc2CC1=O	-82	0
COC[C@@]12C[C@H]3C(=O)N(Cc4ccccc4)C(=O)[C@H]3[C@@H](CO1)/C2=C\c1ccccc1	-	0
COc1ccccc1CN1C[C@@H](C)[C@H](OC)CN(C)C(=O)c2cc(NC(=O)Nc3ccccc3OC)ccc2OC[C@H]1C	-89.4	-
O=C(c1cccnc1)N1CC(=O)N2[C@H](C1)[C@@H](c1ccc(-c3cccnc3)cc1)[C@@H]2CO	-87	0
